Screens: PubChem BioAssay, several laboratories
VLA-4 inh – inhibition in a human VLA-4 binding assay; P13612; VLA-4 expressing cells, ligand binding flow cytometry; inhibition, % (about 7 µM as worked out from the volumes in the protocol); actives 0.2% (n = 330,000); in the data active means inhibition above about 50%
Target sequence (P13612 whole entry, looked up): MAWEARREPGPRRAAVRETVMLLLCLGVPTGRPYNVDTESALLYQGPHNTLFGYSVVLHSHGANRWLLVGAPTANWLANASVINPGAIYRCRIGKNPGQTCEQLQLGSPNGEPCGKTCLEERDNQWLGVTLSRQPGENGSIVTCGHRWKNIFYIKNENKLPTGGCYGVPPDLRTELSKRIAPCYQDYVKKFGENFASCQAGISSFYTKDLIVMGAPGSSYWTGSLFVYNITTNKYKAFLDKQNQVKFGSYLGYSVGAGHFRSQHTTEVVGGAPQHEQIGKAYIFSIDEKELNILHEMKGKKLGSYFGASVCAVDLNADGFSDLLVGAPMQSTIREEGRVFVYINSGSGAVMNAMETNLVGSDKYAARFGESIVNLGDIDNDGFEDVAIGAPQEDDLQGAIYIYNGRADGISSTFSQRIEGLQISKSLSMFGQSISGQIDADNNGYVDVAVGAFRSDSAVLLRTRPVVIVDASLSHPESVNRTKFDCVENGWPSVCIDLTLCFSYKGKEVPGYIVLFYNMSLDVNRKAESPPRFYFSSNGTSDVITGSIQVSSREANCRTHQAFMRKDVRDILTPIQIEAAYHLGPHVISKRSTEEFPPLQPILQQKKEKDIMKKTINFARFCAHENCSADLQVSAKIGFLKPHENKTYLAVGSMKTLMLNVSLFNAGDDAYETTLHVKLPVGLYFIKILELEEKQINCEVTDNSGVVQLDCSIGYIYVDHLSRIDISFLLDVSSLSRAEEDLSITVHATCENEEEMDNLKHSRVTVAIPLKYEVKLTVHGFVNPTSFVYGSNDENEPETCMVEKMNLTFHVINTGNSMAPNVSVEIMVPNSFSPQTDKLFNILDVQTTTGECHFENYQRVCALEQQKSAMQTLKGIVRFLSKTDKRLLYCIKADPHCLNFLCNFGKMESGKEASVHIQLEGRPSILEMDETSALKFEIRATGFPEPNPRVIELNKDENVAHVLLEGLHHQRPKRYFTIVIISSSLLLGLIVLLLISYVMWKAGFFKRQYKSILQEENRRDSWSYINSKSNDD
SUMO Mot1 rescue – SUMOylation pathway inhibition by Mot1-301 growth rescue | growth rescue, % at 18.8 µM | actives 1% (n = 320,000) | S. cerevisiae Mot1-301 growth rescue, ATP luminescence, 38.5C; percent above DMSO median, 100 means doubled;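 active means every valid replicate shows activation above 250% relative to neutral control wells; inactive means the rest, any valid replicate at or below 250%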;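 further: OY570 slx delta 5 strain wells were the positive control but not used for scaling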
ALR H2O2 inh – inhibitors of human sulfhydryl oxidase ALR. P55789. purified ALR, DTT oxidation, H2O2 HRP-luminol luminescence. inhibition, % (no concentration beside the values). actives 3.8% (n = 290,000);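 active means mean replicate inhibition above about 79%, with every replicate also reaching it, limit read from the data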
Bfl-1 A1 inh – inhibitors of the anti-apoptotic protein A1, read as caspase activation | actives 0.066% (n = 330,000) | caspase activation, % (no concentration beside the values) | MEF A1-2A-BIM cells, Caspase-Glo 3/7 luminescence, 3 h; percent of clofoctol response, vehicle zero;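 active means over half of replicate activation scores above 10%, or exactly half above 10 with the replicate mean above 10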
AHR activator – human AHR activation; P35869; AHR-responsive luciferase reporter cells, luminescence; activation, % at 5 µM; actives 2.5% (n = 320,000); AID 2796; in the data active means activation above about 47%;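 further: 0% = vehicle wells and 100% = reference agonist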
Efflux pump inh – blocks antifungal efflux pumps in multiplex yeast assay; actives 0.44% (n = 330,000); inhibition, % at 10 µM; S. cerevisiae Candida pump triplex, Nile Red efflux;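 active means plate passing quality check with inhibition over a set limit, or well fluorescence over plate mean plus 4 SD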;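 further: Nile Red retained in pooled yeast measured as flow cytometry median fluorescence; 0% = buffer negative control and 100% = Enniatin B positive control; higher means more Nile Red kept so more efflux inhibition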
Mot1 SUMO dose – SUMO pathway inhibitors in yeast Mot1-301 growth; AID 493004; 2,300 tested, under 10 active; shares compounds with SUMO Mot1 rescue; growth activity, percent, % at 42 µM; S. cerevisiae Mot1-301 galactose growth, ATP luminescence, 24 h; -100 = growth of slx-deleted rescue strain;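 active means Signal drops as the depositor expects, and the fitted half-maximal dose is no more than ten times the top valid tested dose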;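 further: more negative values mean stronger growth rescue toward the control strain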
An asterisk follows results filed as active; [ ] = remark or other dose. Hits are enriched below; roughly 7.2% of the tested compounds scored in any of these assays.

For CC(Oc1ccccc1)C(=O)Nc1ccccc1O (centres undefined) the results were VLA-4 inh 10, SUMO Mot1 rescue 568*, ALR H2O2 inh 90*, Bfl-1 A1 inh 1, AHR activator 49*, Efflux pump inh 0 and Mot1 SUMO dose 1.
Screening O=C(O)CCc1ccc(-c2cccs2)n1NC(=O)c1cccs1 returned VLA-4 inh 16, SUMO Mot1 rescue active, ALR H2O2 inh 99*, Bfl-1 A1 inh -1, AHR activator -1, Efflux pump inh 0 and Mot1 SUMO dose 0.
`Cc1c(=O)n(OCc2ccccn2)c2ccccc2[n+]1[O-]` gave VLA-4 inh -6, SUMO Mot1 rescue 946*, ALR H2O2 inh -20, Bfl-1 A1 inh 0, AHR activator 52*, Efflux pump inh 0 and Mot1 SUMO dose 0.
Screening Cc1cc(S(=O)(=O)NCC(C)C)ccc1OCC(=O)N1CCOCC1 returned VLA-4 inh 9, SUMO Mot1 rescue 867*, ALR H2O2 inh 0, Bfl-1 A1 inh 1, AHR activator -3, Efflux pump inh 0 and Mot1 SUMO dose 0.
CS(=O)(=O)c1ccc(Cl)c(NC(=O)c2ccc3ccccc3c2)c1 was read as VLA-4 inh 12, SUMO Mot1 rescue active, ALR H2O2 inh -4, Bfl-1 A1 inh 2, AHR activator -7, Efflux pump inh 0 and Mot1 SUMO dose 0.
`COc1ccc2c(c1)OC[C@H]1[C@H]2N2C(=O)c3cc(Br)ccc3NC(=O)[C@@]2(C)[C@H]1c1ccccc1` gave VLA-4 inh -3, SUMO Mot1 rescue 468*, ALR H2O2 inh -4, Bfl-1 A1 inh 1, AHR activator 9, Efflux pump inh 0 and Mot1 SUMO dose 0.
`O=C(COc1ccccc1)Nc1ccc(OC(F)(F)C(F)F)c(NC(=O)COc2ccccc2)c1` gave VLA-4 inh 21, SUMO Mot1 rescue 961*, ALR H2O2 inh 0, Bfl-1 A1 inh 0, AHR activator 7, Efflux pump inh 0 and Mot1 SUMO dose 0.
Screening Cc1ccc(S(=O)(=O)N(C)c2ccc(OC(=O)CN3C(=O)NC4(CCCC4)C3=O)cc2)cc1C returned VLA-4 inh 1, SUMO Mot1 rescue active, ALR H2O2 inh -9, Bfl-1 A1 inh 0, AHR activator 3, Efflux pump inh 0 and Mot1 SUMO dose 0.
`CCOC(=O)c1c(NC(=O)CSc2nnc(CNc3ccc(F)cc3)o2)sc(C)c1C` gave VLA-4 inh 28, SUMO Mot1 rescue 1, ALR H2O2 inh -5, Bfl-1 A1 inh -1, AHR activator 8 and Efflux pump inh 0.
COc1ccccc1CNC(=O)C(NC(=O)c1ccc(C)cc1)C(C)C (centres undefined) was read as VLA-4 inh 0, SUMO Mot1 rescue 11, ALR H2O2 inh -2, Bfl-1 A1 inh 2, AHR activator 4 and Efflux pump inh 0.
`COc1ccc(C(=O)Nc2ccc(Nc3ccccc3)cc2)cc1[N+](=O)[O-]` gave VLA-4 inh 27, SUMO Mot1 rescue 38, ALR H2O2 inh 57, Bfl-1 A1 inh 0, AHR activator -7 and Efflux pump inh 0.
For CCCCn1c(N)c(N(CC(C)C)C(=O)C2CC(=O)N(c3ccc(C)cc3)C2)c(=O)[nH]c1=O (centres undefined) the results were VLA-4 inh 4, SUMO Mot1 rescue 46, ALR H2O2 inh -3, Bfl-1 A1 inh 0, AHR activator -1 and Efflux pump inh 0.
Screening Cc1ccc(Nc2nc3c([nH]2)c(=O)n(C)c(=O)n3C)cc1 returned VLA-4 inh -1, SUMO Mot1 rescue 6, ALR H2O2 inh -1, Bfl-1 A1 inh 0, AHR activator 34 and Efflux pump inh 0.
Oc1cccc(/C=N/N2CCN(c3ccccn3)CC2)c1 was read as VLA-4 inh -12, SUMO Mot1 rescue 547*, Bfl-1 A1 inh -2, AHR activator -6, Efflux pump inh 0 and Mot1 SUMO dose 0[21 µM].
For Nc1cc(-c2ccc(Cl)cc2)nn1S(=O)(=O)c1ccc(Cl)cc1 the results were VLA-4 inh 31, SUMO Mot1 rescue 545*, ALR H2O2 inh -3, Bfl-1 A1 inh -1, AHR activator 4, Efflux pump inh 0 and Mot1 SUMO dose 0.
For COc1cccc(NC(=S)/C(=C(\[O-])c2cc(C)n(-c3ccccc3F)c2C)[n+]2ccc(N(C)C)cc2)c1 the results were VLA-4 inh 3, SUMO Mot1 rescue -10, ALR H2O2 inh -2, Bfl-1 A1 inh 0, AHR activator 8 and Efflux pump inh 0.
For CC(=O)Nc1cccc(C(=O)NCCc2ccco2)c1 the results were VLA-4 inh -8, SUMO Mot1 rescue -7, ALR H2O2 inh -12, Bfl-1 A1 inh 0, AHR activator 6 and Efflux pump inh 0.
O=C1c2ccccc2C(=O)C12OC2c1cccc2ccccc12 (centres undefined) was read as VLA-4 inh -5, SUMO Mot1 rescue 1, ALR H2O2 inh 30, Bfl-1 A1 inh 0, AHR activator 4 and Efflux pump inh 0.
`O=C(NCCN1CCOCC1)c1cc(Cl)ccc1Cl` gave VLA-4 inh 13, SUMO Mot1 rescue -12, ALR H2O2 inh -11, Bfl-1 A1 inh 3 and Efflux pump inh 0.
COc1ccc2c(c1)[C@H]1[C@H](CO2)[C@H](c2ccccc2)[C@]2(C)C(=O)Nc3cc(F)ccc3C(=O)N12 was read as VLA-4 inh 6, SUMO Mot1 rescue 376*, ALR H2O2 inh 0, Bfl-1 A1 inh 0, AHR activator 10, Efflux pump inh 0 and Mot1 SUMO dose -1.
CCOC(=O)c1c(NC(=S)Nc2ccc(OC)cc2)sc2c1CCCCC2 was read as VLA-4 inh 9, SUMO Mot1 rescue 1, ALR H2O2 inh -1, Bfl-1 A1 inh 0, AHR activator 11 and Efflux pump inh 0.
`COc1cc2cc(CN(CCc3ccccc3C)C(=S)NCCCN3CCOCC3)c(=O)[nH]c2cc1OC` gave VLA-4 inh 5, SUMO Mot1 rescue -10, ALR H2O2 inh -18, Bfl-1 A1 inh 0, AHR activator 3 and Efflux pump inh 0.
CN(c1ccccc1)S(=O)(=O)c1ccc(C(=O)NCC2CCCO2)cc1 (centres undefined) was read as VLA-4 inh -2, SUMO Mot1 rescue 451*, ALR H2O2 inh -10, Bfl-1 A1 inh 1, AHR activator 7, Efflux pump inh 0 and Mot1 SUMO dose 0[21 µM].
`O=C1C=C(NNC(=O)c2ccncc2)CC(c2ccccc2)C1` (centres undefined) gave VLA-4 inh 10, SUMO Mot1 rescue 15, ALR H2O2 inh 18, Bfl-1 A1 inh 0, AHR activator 5 and Efflux pump inh 0.
For O=C1NC2(CCCCC2)NN1c1ccccc1 the results were VLA-4 inh 11, SUMO Mot1 rescue 479*, Bfl-1 A1 inh 0, AHR activator 3, Efflux pump inh 0 and Mot1 SUMO dose 1.
